Hits are enriched below; roughly 3.2% of the tested compounds scored in any of these assays.
APOBEC3A inh: inhibitors of human APOBEC3A DNA deaminase | AID 493011 | recombinant A3A, FAM/TAMRA ssDNA deamination fluorescence | inhibition, % at 20 µM | P31941 | 330,000 tested, 0.41% active;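 active means at least 40% inhibition at 20 µM here, with at most 30% in a related deaminase screen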;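 further: plate controls were A3A with DMSO for no effect and wells lacking A3A enzyme for full effect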
Target sequence (P31941 whole entry, looked up): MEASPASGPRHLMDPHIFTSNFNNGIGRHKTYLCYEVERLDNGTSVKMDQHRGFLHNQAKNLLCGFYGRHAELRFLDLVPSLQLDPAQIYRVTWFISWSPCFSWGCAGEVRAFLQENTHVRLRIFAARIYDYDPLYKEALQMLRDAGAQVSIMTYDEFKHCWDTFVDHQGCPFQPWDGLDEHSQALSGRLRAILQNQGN
NTR1 ag: agonists of human neurotensin receptor NTR1 | AID 493036 | P30989 | NTR1-U2OS beta-arrestin-GFP spot imaging, agonist mode | activation, % at 20 µM | 330,000 tested, 0.17% active;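 active means activation at or above 40% of the spot to cytoplasm intensity ratio, with at least 20 cells analyzed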;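 further: 0% = DMSO without peptide and 100% = 100 nM NTR1 peptide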
APOBEC3G inh: APOBEC3G (human) deaminase inhibition. recombinant A3G, ssDNA deamination FAM/TAMRA fluorescence. Q9HC16. 330,000 tested, 0.28% active. inhibition, % at 20 µM. AID 493012;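 active means inhibition of at least 40% at 20 µM, with no more than 30% in the related APOBEC3A deaminase screen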;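 further: plate controls were DMSO wells with A3G for no effect and wells lacking A3G enzyme for full effect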
Target sequence (Q9HC16 whole entry, looked up): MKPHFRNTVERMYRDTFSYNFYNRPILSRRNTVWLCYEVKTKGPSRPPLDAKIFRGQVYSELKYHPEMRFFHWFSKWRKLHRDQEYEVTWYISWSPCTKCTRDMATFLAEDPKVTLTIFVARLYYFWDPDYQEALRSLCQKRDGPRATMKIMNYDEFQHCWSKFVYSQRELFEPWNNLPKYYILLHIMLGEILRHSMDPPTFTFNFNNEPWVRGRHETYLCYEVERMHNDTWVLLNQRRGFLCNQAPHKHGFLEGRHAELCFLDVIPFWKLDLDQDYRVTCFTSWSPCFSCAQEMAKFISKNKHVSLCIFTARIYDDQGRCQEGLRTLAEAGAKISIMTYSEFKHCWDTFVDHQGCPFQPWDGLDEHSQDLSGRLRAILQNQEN
AHR act: activates the human aryl hydrocarbon receptor; AHR-responsive luciferase reporter cells, luminescence; activation, % at 5 µM; 320,000 tested, 2.5% active; in the data active means activation above about 47%;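 further: 0% = vehicle wells and 100% = reference agonist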
APOBEC3A confirm: APOBEC3A (human) deaminase inhibition, confirmed; shares compounds with APOBEC3A inh; recombinant A3A, ssDNA deaminase UDG fluorescence assay; inhibition, % at 20 µM; 1,400 tested, 63% active; AID 493151;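 active means inhibition reaching a set limit, 80% of the first screen's cutoff, at 20 µM in any replicate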;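 further: plate controls were DMSO wells with A3A for no effect and wells lacking A3A enzyme for full effect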
UDG ctr A3A: inhibits UDG, flagging false APOBEC3A inhibitors | shares compounds with APOBEC3A inh | UDG counterscreen, FAM/TAMRA uracil oligo fluorescence | inhibition, % at 20 µM | 1,000 tested, under 10 active; call rule not given here
Numbers without * were called inactive; nt = no result given.

SMILES | APOBEC3A inh | NTR1 ag | APOBEC3G inh | AHR act | APOBEC3A confirm | UDG ctr A3A
CCOCc1cnc(C)nc1NCC(=O)c1c(C)[nH]c2ccc(OC)cc12 | 55* | -1 | 21 | 1 | 80* | 2
CO[C@@]1(NC(=O)C2SC(=C(C(N)=O)C(=O)O)S2)C(=O)N2C(C(=O)O)=C(CSc3nnnn3C)CS[C@@H]21 (some centres not stated) | 50* | 1 | 3 | -3 | 43* | 0
Cc1ccc(N2C(=O)c3cccc4c(C(=O)O)ccc(c34)C2=O)cc1 | -1 | 0 | 1 | 10 | nt | nt
O=C(COC(=O)C1CCN(S(=O)(=O)c2cc([N+](=O)[O-])ccc2Cl)CC1)Nc1ncc(Cl)cc1Cl | 51* | 0 | 21 | 14 | 50* | -3
COC(=O)C1=C(C)N(CC2CC2)C(=NCCN2CCOCC2)N[C@H]1c1ccccc1 | 71* | -2 | 22 | 4 | 68* | 1
CCN(CC)c1ccc2nc3ccccc3[n+](CC)c2c1 | 79* | 2 | 23 | 1 | 82* | 3
O=[N+]([O-])c1cc(Cl)cc(/C=N/NC(=S)Nc2ccc(S(=O)(=O)N3CCOCC3)cc2)c1O | -5 | 2 | -2 | 5 | nt | nt
CC(=O)c1nnn(-c2c(F)cccc2F)c1C | -1 | 0 | -4 | -1 | nt | nt
Cn1c(-[n+]2c(-c3ccccc3)cc(-c3ccccc3)cc2-c2ccccc2)nc2cc([N+](=O)[O-])ccc21 | 46* | 3 | 9 | 15 | 56* | 0
CC1CCC(C(C)C)C(OC(=O)Cn2c(-c3ccccc3)[n+](C)c3ccccc32)C1 (configuration not stated) | -1 | 9 | -9 | -1 | nt | nt
CCCC(=O)Nc1ccc(C=C(C(C)=O)C(C)=O)cc1 | -5 | 2 | -7 | 1 | nt | nt
O=C(CSc1nnc(CNC(=O)c2ccco2)o1)Nc1ccccc1F | -5 | -1 | -1 | 2 | nt | nt
CCOC(=O)C1CCCN(C(=S)NC2CCCC2)C1 (configuration not stated) | -2 | -1 | -5 | -3 | nt | nt
Nc1cc(N)nc(SCC(=O)Nc2ccc(Br)cc2Cl)n1 | 58* | 1 | 17 | 12 | 56* | -2
NC(=O)C[n+]1cccc2ccccc21 | 43* | 0 | 3 | 9 | 59* | 1
C/C(=N\Nc1ccc([N+](=O)[O-])cc1)c1ccc(N2CCOCC2)cc1 | -2 | 2 | -6 | 7 | nt | nt
OCCCn1c(CCNc2nc(-c3ccc(Cl)cc3)cs2)nc2cc(C(F)(F)F)ccc21 | -5 | 3 | -5 | 41 | nt | nt
CS(=O)(=O)c1ccc(Cl)c(NC(=O)CCCc2nc3ccccc3c(=O)[nH]2)c1 | 41* | 0 | 4 | 2 | 2 | nt
O=C(CCS(=O)(=O)c1ccccc1)Nc1cccc2c1C(=O)NC2=O | -2 | 0 | -3 | 2 | nt | nt
CCOCCOC(=O)c1[nH]c2c(c1C)C(=O)CC(c1ccc(N(C)C)cc1)C2 (configuration not stated) | -2 | 1 | -5 | 8 | nt | nt
COC(=O)N/N=C/c1ccc(-c2cccc(Cl)c2)o1 | -4 | -2 | 2 | 5 | nt | nt
CC1=C(C(=O)OC2CCC(C)CC2)C(c2ccc(O)c([N+](=O)[O-])c2)NC(=O)N1 (configuration not stated) | -7 | 1 | -4 | 2 | nt | nt
O=C(CSc1nc2ccccc2c(=O)[nH]1)c1cccs1 | 44* | -2 | 0 | 6 | 0 | nt
CC1(c2nnc(-c3cccc(Cl)c3)o2)CC(c2ccc(F)cc2)=NO1 (configuration not stated) | -6 | 2 | -10 | 7 | nt | nt
COc1cccc(-c2nnc(NC(C)=O)o2)c1 | 1 | 2 | -5 | 28 | nt | nt
SMILES | APOBEC3A inh | NTR1 ag | APOBEC3G inh | AHR act | APOBEC3A confirm | UDG ctr A3A
COc1cc(/C=C/c2cc[n+](C)cc2)ccc1OCC(=O)Nc1ccccc1 | 66* | 1 | 8 | -1 | 79* | 3
COC(=O)c1ccccc1NC(=O)Nc1cccs1 | -7 | -1 | -6 | 8 | nt | nt
CC(=O)NCCNC(=O)c1ccc(CSc2nc3ccccc3s2)cc1 | 0 | 0 | -4 | 10 | nt | nt
COc1ccc(NC(=O)Nc2c(C)n(C)n(-c3ccccc3)c2=O)c(OC)c1 | -3 | 0 | -9 | -1 | nt | nt
CCc1cccc(NS(=O)(=O)c2c(C)[nH]c(=O)[nH]c2=O)c1 | -2 | -1 | -5 | nt | nt | nt
CCOC(=O)c1ccc2c(c1)N(CC)C(=O)c1ccccc1S2 | 52* | -1 | 12 | 0 | 72* | -3
CC1(C)CC(N2CCCC2)=CC(=[N+]2CCCC2)C1 | 66* | 0 | 22 | -3 | 72* | 2
COc1ccccc1C(=O)NC(=O)CSc1nncn1C(C)C | -1 | 0 | -10 | 4 | nt | nt
Cc1ccc(C(=O)N/N=C\c2ccc3c(c2)OCO3)cn1 | -2 | -2 | -9 | 7 | nt | nt
Cc1cc(C)c(NC(=O)CNC(=O)[C@@H]2CCCN2C(=O)c2cccs2)c(C)c1 | 2 | 0 | -2 | -1 | nt | nt
CCCCn1c(N)c(N(CCC(C)C)C(=O)C2CC(=O)N(c3cccc(SC)c3)C2)c(=O)[nH]c1=O (configuration not stated) | 45* | 0 | 9 | 2 | 0 | nt
CC(=O)[C@]1(O)Cc2c(O)c3c(c(O)c2[C@@H](O[C@H]2C[C@H](N)[C@H](O)[C@H](C)O2)C1)C(=O)c1ccccc1C3=O | 41* | -3 | 20 | 1 | 46* | -2
O=C(NCCc1ccccc1)c1cc2ncc(Br)cn2n1 | 76* | 4 | -3 | 8 | 44* | 4
COCCN=C1N[C@@H](c2cccc(C(F)(F)F)c2)C(C(=O)OC)=C(C)N1Cc1ccccc1 | 63* | 18 | 10 | 2 | 44* | nt
Cc1ccccc1/C=C/c1cccc[n+]1C | 84* | -1 | 15 | nt | 69* | -3
COc1ccc(C(C(=O)NC(C)(C)C)N(CCc2ccccc2)C(=O)CCC(=O)Nc2cc(C)on2)cc1 (configuration not stated) | 0 | 0 | -2 | 2 | nt | nt
O=C(NCCc1c[nH]c2ccccc12)Nc1cccc2ccccc12 | -4 | -2 | -3 | 1 | nt | nt
CC1=CC(C)(C)[N+](C)(C)c2ccccc21 | 77* | -1 | 14 | -1 | 72* | -35
C[N+](C)(C)CCCN(Cc1ccc2c(c1)OCO2)C(=O)NC1CCCCC1 | 56* | -1 | 21 | -3 | 72* | -2
C[N+]1(CC(=O)OCCCc2ccccc2)CCCCC1 | 48* | 0 | 16 | 1 | 83* | 2
O=C(/C=C/c1ccco1)N1CCN(S(=O)(=O)c2cccc([N+](=O)[O-])c2)CC1 | 65* | 0 | 23 | -1 | 62* | 4
CN(CC(=O)Nc1ccc(F)cc1)CC(=O)N(C)C1(C#N)CCCCC1 | -4 | 0 | -6 | -1 | nt | nt
CC1CCN(Cc2c(C(=O)O)nnn2-c2nonc2N)CC1 | 1 | -1 | -12 | -1 | nt | nt
N/C(=N\OC(=O)c1ccc(Cl)cc1Cl)c1ccc(Cl)cc1 | -19 | 0 | -6 | 24 | nt | nt
CS(=O)(=O)c1ccc(C(=O)N2CC(=O)Nc3ccccc32)cc1 | 54* | 1 | 5 | 4 | 21 | nt
O=C(NC(=O)c1ccccc1)Nc1cccc(S(=O)(=O)N2CCCCC2)c1 | -5 | 0 | 1 | -1 | nt | nt
